Reference: PubChem BioAssay
Inconclusive results are not listed. Activity calls are given as the source filed them.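 How the source made its calls, unless noted: active means GFP response above 150% of the DMSO control; inconclusive means fewer than 70 events counted in any yeast strain; inactive means the rest.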

Columns and labels:
[1] = hit retest on RPL19A-GFP reporter strain – cell-based, S. cerevisiae, flow cytometry, cherry picks, mother/daughter gates, confirmation (AID 2270;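 active means GFP response below 50% of the DMSO control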); settings: 3 h, at 10 µM, stronger effect = lower value, 100 = same GFP as DMSO wells
[2] = yeast TOR pathway reporter LAP4-GFP change – cell-based, cherry picks, flow cytometry, mother/daughter gates, confirmation (AID 2271);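 further: ratio of sample to DMSO plate mean so 100% equals DMSO level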; settings: S. cerevisiae LAP4-GFP strain, 3 h, at 10 µM, stronger effect = higher value
[3] = TOR pathway CIT2 reporter hit retest – S. cerevisiae, GFP fusion, cherry picks, mother/daughter gates, confirmation (AID 2274;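 active means GFP response above 150% of the DMSO level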); settings: S. cerevisiae CIT2-GFP strain, flow cytometry, 3 h, at 10 µM, stronger effect = higher value
[4] = rapamycin-like changes in RPL19A-GFP expression – cell-based, S. cerevisiae, multiplex flow cytometry, primary screen (AID 1862; in the data active means percent of DMSO control GFP below about 86%;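 further: lower values mimic rapamycin by blocking the RPL19A rise seen in DMSO cells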); settings: S. cerevisiae RPL19A-GFP strain, flow cytometry fluorescence, 3 h; at 10 µM; stronger effect = lower value
[5] = TOR pathway GLN3 branch reporter MEP2-GFP changes – S. cerevisiae, multiplex flow cytometry, primary screen (AID 1867;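 active means GFP response, as percent of the DMSO control, above the screen-wide mean plus 3 SD, about 139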;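 further: median GFP channel fluorescence of barcode-gated MEP2-GFP cells measured by flow cytometry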); settings: S. cerevisiae MEP2-GFP strain, 3 h, at 10 µM, stronger effect = higher value
[6] = TOR pathway RTG branch CIT2 reporter changes – S. cerevisiae, GFP fusion, multiplex flow cytometry, primary screen (AID 1870;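 active means percent response above a set limit, the screen-wide mean plus 3 SD, cut at about 130% in these data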;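 further: barcoded CIT2-GFP strain pooled with four other GFP strains with rapamycin as positive control; median GFP fluorescence per well over plate mean of DMSO wells so 100% = DMSO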); settings: S. cerevisiae CIT2-GFP expression, 3 h, at 10 µM, stronger effect = higher value
[7] = TOR pathway LAP4-GFP level changes – S. cerevisiae, multiplex flow cytometry, primary screen (AID 1873;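 active means GFP signal, as percent of the solvent control, above the screen mean plus 3 SD, about 149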); settings: S. cerevisiae LAP4-GFP expression, 3 h, at 10 µM, stronger effect = higher value
[8] = reduced mouse 2C T cell binding to pMHC/ICAM-1 vesicles – MLPCN validation set, flow cytometry, LFA-1/ICAM-1 modulator project, pilot screen (AID 2523;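 active means response below a set limit, under 55% cells CD8-positive and vesicle-bound, and CD8 cells' 90th-percentile brightness under 279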;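 on vesicle binding response: mean PE anti-B7-1 fluorescence of CD8+ cells relative to row control; 100% = QL9-loaded vesicles with DMSO vehicle in the same plate row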); settings: 2C mouse CD8+ T cells, at 7 µM, stronger effect = lower value; double positive events: measured here: CD8+/vesicle+ event percentage
[9] = biological target: Integrin beta-1 (Homo sapiens) + Integrin alpha-4 (Homo sapiens) (UniProt P13612+P05556); assay: alpha4beta1 integrin LIBS antibody binding reduction – U937 cells, HUTS-21 mAb, flow cytometry, validation set, VLA-4 allosteric modulator project, pilot screen (AID 2674;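 active means inhibition above 50%, about 3 SD of the validation set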;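 further: antibody binding induced by the VLA-4 ligand LDV present at three times its Kd; 0% = LDV ligand with antibody and no compound and 100% = antibody without LDV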); settings: HUTS-21 LIBS mAb binding, at 6.7 µM, stronger effect = higher value
Sequence of Integrin beta-1 (Homo sapiens) + Integrin alpha-4 (Homo sapiens) (P05556 whole entry, looked up): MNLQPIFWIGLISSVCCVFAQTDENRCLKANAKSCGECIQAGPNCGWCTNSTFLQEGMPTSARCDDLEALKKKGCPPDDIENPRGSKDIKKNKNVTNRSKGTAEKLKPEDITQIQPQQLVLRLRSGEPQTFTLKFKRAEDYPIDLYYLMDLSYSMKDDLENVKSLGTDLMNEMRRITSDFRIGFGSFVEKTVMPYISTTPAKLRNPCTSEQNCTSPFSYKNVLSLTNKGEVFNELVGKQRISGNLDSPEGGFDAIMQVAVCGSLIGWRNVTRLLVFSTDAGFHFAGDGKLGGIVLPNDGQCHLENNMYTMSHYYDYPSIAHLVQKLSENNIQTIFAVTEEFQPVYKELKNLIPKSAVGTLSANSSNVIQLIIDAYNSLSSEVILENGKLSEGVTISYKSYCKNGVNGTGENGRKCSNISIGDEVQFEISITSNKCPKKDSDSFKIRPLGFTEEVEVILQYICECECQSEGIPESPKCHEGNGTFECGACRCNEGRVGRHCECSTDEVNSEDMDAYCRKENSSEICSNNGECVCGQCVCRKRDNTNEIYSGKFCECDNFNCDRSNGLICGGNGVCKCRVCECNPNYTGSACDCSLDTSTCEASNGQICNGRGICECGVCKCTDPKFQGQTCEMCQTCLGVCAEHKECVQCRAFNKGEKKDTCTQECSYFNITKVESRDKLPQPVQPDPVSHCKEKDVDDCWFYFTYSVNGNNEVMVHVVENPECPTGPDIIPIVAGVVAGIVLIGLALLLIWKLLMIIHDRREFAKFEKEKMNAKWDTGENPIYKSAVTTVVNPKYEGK
Sequence of Integrin beta-1 (Homo sapiens) + Integrin alpha-4 (Homo sapiens) (P13612 whole entry, looked up): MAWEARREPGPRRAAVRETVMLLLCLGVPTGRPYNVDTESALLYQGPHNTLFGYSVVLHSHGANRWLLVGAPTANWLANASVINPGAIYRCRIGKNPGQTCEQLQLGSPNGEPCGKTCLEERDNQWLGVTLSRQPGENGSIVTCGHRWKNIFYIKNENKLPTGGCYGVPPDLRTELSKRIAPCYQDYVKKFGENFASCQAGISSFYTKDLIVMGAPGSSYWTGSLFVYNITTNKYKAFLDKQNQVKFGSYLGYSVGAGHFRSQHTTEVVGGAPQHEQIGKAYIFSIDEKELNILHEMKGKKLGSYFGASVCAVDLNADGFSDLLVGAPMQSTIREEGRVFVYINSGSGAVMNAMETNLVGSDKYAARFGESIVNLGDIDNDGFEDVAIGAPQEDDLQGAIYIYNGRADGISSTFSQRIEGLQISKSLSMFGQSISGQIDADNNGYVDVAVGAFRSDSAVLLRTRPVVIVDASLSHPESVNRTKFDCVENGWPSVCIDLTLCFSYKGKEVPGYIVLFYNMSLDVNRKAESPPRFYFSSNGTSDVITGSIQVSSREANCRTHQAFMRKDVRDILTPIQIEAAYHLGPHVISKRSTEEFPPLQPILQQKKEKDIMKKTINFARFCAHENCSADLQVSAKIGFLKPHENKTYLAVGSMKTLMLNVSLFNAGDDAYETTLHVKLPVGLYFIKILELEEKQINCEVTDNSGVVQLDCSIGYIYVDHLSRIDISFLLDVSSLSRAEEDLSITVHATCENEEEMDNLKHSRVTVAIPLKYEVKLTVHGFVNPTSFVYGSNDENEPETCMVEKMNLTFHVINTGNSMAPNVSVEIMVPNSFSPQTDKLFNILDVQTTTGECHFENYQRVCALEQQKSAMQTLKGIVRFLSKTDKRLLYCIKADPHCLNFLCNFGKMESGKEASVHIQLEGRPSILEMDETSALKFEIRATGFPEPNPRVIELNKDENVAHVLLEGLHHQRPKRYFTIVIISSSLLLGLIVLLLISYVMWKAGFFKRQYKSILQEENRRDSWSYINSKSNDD

[10] = calorie-restriction mimetic ROS inhibitors, yeast – validation compound set, pilot screen (AID 2706;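 active means superoxide response below 65% of plate, a cut near 3 SD across the whole screen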;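 further: yeast exposed to compound for one week at 30 degrees C before staining; 100% = mean of all compound wells on the same plate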); settings: S. cerevisiae aging, superoxide DHE fluorescence; at 10 µM; stronger effect = lower value
[11] = biological target: Beta-adrenergic receptor kinase 1 (Homo sapiens) (UniProt P25098); assay: GRK2 binders displacing RNA aptamer, biochemical, validation, human GRK2, bead flow cytometry (AID 488806;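 active means aptamer binding inhibition above 30%, about 3 SD of noise from non-fluorescent compounds; inactive means inhibition at or below 30%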); settings: bead-bound GRK2, FAM-aptamer displacement, at 10 µM, stronger effect = higher value
Sequence of Beta-adrenergic receptor kinase 1 (Homo sapiens) (P25098 whole entry, looked up): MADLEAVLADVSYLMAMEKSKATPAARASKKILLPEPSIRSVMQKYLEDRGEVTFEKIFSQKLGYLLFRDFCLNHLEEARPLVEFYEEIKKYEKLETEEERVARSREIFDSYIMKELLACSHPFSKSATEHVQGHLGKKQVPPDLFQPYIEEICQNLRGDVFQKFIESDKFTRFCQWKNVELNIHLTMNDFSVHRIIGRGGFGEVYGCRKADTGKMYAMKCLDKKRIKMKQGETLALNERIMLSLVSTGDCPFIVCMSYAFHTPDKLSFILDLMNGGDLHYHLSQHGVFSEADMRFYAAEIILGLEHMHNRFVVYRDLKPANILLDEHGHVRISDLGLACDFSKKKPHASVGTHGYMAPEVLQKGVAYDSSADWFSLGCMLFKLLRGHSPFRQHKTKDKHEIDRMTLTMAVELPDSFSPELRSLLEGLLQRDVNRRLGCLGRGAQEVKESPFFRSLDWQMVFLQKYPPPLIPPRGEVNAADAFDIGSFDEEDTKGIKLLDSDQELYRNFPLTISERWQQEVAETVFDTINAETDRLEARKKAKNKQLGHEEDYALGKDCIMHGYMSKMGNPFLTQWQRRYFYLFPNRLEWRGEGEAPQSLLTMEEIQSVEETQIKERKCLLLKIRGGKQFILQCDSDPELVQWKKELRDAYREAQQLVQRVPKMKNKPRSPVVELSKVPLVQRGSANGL

[12] = biological target: AP-2 complex subunit beta (Homo sapiens) (UniProt P63010); assay: beta-arrestin/AP2 interaction blockers – biochemical, validation set, GST-AP2 beads, flow cytometry, pilot screen (AID 504541;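 active means inhibition above 54%, about 3 SD of non-fluorescent compounds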;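 further: AP2 carries R879A mutation and is captured from E. coli lysate; bead-bound FITC arrestin peptide fluorescence measuring arrestin peptide binding to AP2; 0% = DMSO wells and 100% = excess unlabeled arrestin peptide control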); settings: FITC arrestin peptide, at 10 µM, stronger effect = higher value
Sequence of AP-2 complex subunit beta (Homo sapiens) (P63010 whole entry, looked up, one chain of several): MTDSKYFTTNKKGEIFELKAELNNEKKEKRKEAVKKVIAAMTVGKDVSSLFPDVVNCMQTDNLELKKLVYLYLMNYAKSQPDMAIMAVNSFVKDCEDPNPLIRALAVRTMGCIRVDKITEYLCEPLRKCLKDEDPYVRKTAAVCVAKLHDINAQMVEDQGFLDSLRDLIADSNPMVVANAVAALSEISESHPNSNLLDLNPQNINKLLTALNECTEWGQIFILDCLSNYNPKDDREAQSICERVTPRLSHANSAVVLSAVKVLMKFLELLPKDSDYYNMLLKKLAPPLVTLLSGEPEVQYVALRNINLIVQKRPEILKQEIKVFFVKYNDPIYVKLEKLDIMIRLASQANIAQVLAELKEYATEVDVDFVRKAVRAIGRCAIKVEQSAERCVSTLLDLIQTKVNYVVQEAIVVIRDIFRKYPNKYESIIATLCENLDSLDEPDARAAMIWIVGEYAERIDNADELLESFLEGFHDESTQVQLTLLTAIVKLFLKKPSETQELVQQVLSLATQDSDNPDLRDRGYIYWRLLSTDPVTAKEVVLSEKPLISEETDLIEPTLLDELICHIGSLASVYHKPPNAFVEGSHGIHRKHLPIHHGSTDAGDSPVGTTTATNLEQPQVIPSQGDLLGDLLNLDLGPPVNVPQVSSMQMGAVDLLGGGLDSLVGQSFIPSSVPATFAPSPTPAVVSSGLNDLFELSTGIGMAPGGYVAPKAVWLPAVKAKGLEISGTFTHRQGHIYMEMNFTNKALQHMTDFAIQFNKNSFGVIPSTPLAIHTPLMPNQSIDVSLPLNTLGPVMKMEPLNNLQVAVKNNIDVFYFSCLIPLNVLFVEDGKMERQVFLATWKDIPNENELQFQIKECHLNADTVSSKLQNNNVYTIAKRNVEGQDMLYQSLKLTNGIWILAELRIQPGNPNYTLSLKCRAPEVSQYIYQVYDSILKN

[13] = cytosolic pH regulators acting via V-ATPase – S. cerevisiae, pHLuorin, HTS validation (AID 504600; in the data active means response above about 15%;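 further: plate controls were DMSO for no effect and reference compound for full effect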); settings: V-ATPase proton transport, at 10 µM, stronger effect = higher value
[14] = tested on: anti-desmoglein-3 scFv antibody binding to human DSG3; assay: blockers of pathogenic pemphigus antibody–desmoglein-3 binding – biochemical, validation compound set, bead-based, flow cytometry, pilot screen (AID 588368;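 active means binding below the plate cutoff, the plate median minus 3 SD, with a reading above zero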;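 further: signal is the median channel fluorescence of bead-bound GFP antibody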); settings: Protein G beads, DSG3-Fc, scFv-GFP binding, at 10 µM, stronger effect = lower value
[15] = tested on: Botulinum neurotoxin type F light chain protease (Clostridium botulinum); assay: Clostridium botulinum type F light chain protease inhibitors, microsphere substrate cleavage, validation (AID 588459; call rule not given here); settings: multiplex microsphere protease substrate cleavage assay, flow cytometry; at 10 µM; stronger effect = higher value
[16] = biological target: Botulinum neurotoxin type A (Clostridium botulinum) (UniProt P0DPI0); assay: BoNT/A light chain protease inhibitors, biochemical, multiplex microsphere flow cytometry, validation set (AID 588460; call rule not given here); settings: at 10 µM, stronger effect = higher value
[17] = biological target: Lethal factor (Bacillus anthracis) (UniProt P15917); assay: Bacillus anthracis lethal factor inhibition, microsphere flow cytometry protease assay, validation at 10 µM (AID 588461; call rule not given here); settings: multiplex microsphere protease cleavage assay, stronger effect = higher value
[18] = Nile Red efflux blockade in pump-expressing yeast – validation compound set, multiplex, phenotypic, pilot screen (AID 588506;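 active means efflux inhibition above 0.42, the validation set average plus 4 SD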;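 further: Nile Red retained in cells so higher fluorescence means more efflux inhibition; 0 = negative control wells and 1 = enniatin B 25 µM full block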); settings: S. cerevisiae pump-expressing triplex, Nile Red efflux flow cytometry; at 10 µM; stronger effect = higher value
[19] = biological target: ATP-binding cassette sub-family B member 6 (Homo sapiens) (UniProt Q9NP58); assay: blockers of ABCB6-driven porphyrin uptake – K562-ABCB6 cells, flow cytometry, validation set, pilot screen (AID 588550;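 active means inhibition above the screen-wide mean plus 3 SD, about 51%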;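 further: 0% = DMSO wells and 100% = benzethonium chloride 70 µM positive control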); settings: K562-ABCB6 porphyrin accumulation, 1 h, at 10 µM, stronger effect = higher value
Sequence of ATP-binding cassette sub-family B member 6 (Homo sapiens) (Q9NP58 whole entry, looked up): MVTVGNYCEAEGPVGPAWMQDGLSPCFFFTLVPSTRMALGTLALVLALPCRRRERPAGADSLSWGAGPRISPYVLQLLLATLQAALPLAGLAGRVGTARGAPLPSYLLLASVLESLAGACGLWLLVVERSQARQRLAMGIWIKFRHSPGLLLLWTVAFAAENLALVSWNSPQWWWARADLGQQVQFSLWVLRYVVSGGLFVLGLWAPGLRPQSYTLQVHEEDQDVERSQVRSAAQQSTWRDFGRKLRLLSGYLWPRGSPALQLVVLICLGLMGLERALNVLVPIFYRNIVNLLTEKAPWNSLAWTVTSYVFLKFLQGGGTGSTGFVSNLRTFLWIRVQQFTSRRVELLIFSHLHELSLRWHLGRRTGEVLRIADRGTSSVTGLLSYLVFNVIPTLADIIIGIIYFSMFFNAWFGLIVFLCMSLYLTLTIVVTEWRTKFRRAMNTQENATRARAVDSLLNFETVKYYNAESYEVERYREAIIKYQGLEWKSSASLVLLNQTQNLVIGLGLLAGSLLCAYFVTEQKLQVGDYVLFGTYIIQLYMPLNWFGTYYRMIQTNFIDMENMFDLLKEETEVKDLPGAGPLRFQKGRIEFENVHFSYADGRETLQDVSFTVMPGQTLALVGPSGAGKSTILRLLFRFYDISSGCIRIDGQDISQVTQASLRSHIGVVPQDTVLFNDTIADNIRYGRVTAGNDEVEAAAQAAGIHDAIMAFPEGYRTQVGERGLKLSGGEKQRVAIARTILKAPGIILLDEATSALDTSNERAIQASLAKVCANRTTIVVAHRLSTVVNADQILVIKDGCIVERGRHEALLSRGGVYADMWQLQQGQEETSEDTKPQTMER

[20] = AML differentiation inducers, ER-HoxA9 marrow cells – cell-based, GFP/MAC1 double positive, flow cytometry, validation set, primary screen (AID 588685;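 active means differentiation response of at least 50%, scaled between solvent and reference control, from cells with both markers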;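 further: compound exposure lasts four days before antibody staining and flow analysis; 0% = DMSO wells and 100% = 5 µM fulvestrant positive control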); settings: stronger effect = higher value
[21] = measured here: daughter cell gate
[22] = measured here: mother cell gate
[23] = measured here: daughter cell gate response
[24] = measured here: mother cell gate response

With `CCCCn1c(=O)c(C(=O)Nc2ccsc2C(=O)OC)c(O)c2ccccc21` the GFP response vs DMSO [1] was 101% (inactive), the GFP response vs DMSO [1, 21] was 94.9% and the GFP response vs DMSO [1, 22] was 100%. For the same compound, the GFP response relative to DMSO [2] was 94.4% (inactive), the GFP response relative to DMSO [2, 23] was 95.9% and the GFP response relative to DMSO [2, 24] was 94.1%. For the same compound, the GFP response, % of DMSO [3] was 95.9% (inactive), the GFP response, % of DMSO [3, 21] was 93.8% and the GFP response, % of DMSO [3, 22] was 95.6%.
For `O=[N+]([O-])c1ccc(N2CCNCC2)cc1Sc1ccccn1`, the GFP response vs DMSO [1] was 98.4% (inactive), the GFP response vs DMSO [1, 21] was 98.4% and the GFP response vs DMSO [1, 22] was 99.4%. For the same compound, the GFP response relative to DMSO [2] was 91.4% (inactive), the GFP response relative to DMSO [2, 23] was 92.5% and the GFP response relative to DMSO [2, 24] was 91.1%. The GFP response, % of DMSO [3] was 96.5% (inactive), the GFP response, % of DMSO [3, 21] was 96.5% and the GFP response, % of DMSO [3, 22] was 95.5%.
For `O=C1NC(=O)N(CCc2ccc(F)cc2)C(=O)/C1=C/c1ccco1`, the GFP response vs DMSO [1] was 98% (inactive), the GFP response vs DMSO [1, 21] was 99.4% and the GFP response vs DMSO [1, 22] was 97%. For the same compound, the GFP response relative to DMSO [2] was 104% (inactive), the GFP response relative to DMSO [2, 23] was 106% and the GFP response relative to DMSO [2, 24] was 104%. The GFP response, % of DMSO [3] was 98.4% (inactive), the GFP response, % of DMSO [3, 21] was 100% and the GFP response, % of DMSO [3, 22] was 93.7%.
With `CCOC(=O)C1=C(C)OC(N)=C(C(=O)OCC)[C@@]12C(=O)N(CC(N)=O)c1ccccc12` the percent of DMSO control GFP [4] was 90.9% (inactive), the GFP response vs DMSO [5] was 120% (inactive) and the percent response of DMSO control [6] was 110% (inactive). For the same compound, the GFP response vs DMSO [7] was 71% (inactive), the double positive events [8] was 43.7% and the vesicle binding response [8] was 66.2% (active). For the same compound, the inhibition [9] was 18.1% (inactive), the superoxide response (% of plate) [10] was 104% (inactive) and the aptamer binding inhibition [11] was -1% (inactive). The inhibition [12] was -3.6% (inactive), the response [13] was 1.98% (inactive) and the binding (% of control) [14] was 104% (inactive). The inhibition [15] was 0.6% (inactive), the inhibition [16] was -0.3% (inactive) and the inhibition [17] was 0.4% (inactive). The efflux inhibition (fraction of control) [18] was -0.31 (inactive), the inhibition [19] was 6% (inactive) and the differentiation response [20] was 4.09% (inactive).
For `COc1cc(/C=C/C(=O)c2c(O)n(CCc3ccccc3)c(=O)[nH]c2=O)ccc1O`, the GFP response vs DMSO [1] was 103% (inactive), the GFP response vs DMSO [1, 21] was 104% and the GFP response vs DMSO [1, 22] was 103%. The GFP response relative to DMSO [2] was 90% (inactive), the GFP response relative to DMSO [2, 23] was 90.4% and the GFP response relative to DMSO [2, 24] was 88.9%. The GFP response, % of DMSO [3] was 115% (inactive), the GFP response, % of DMSO [3, 21] was 114% and the GFP response, % of DMSO [3, 22] was 112%.
With `CCOC(=O)c1cncn1C(C)c1ccccc1` (stereo not drawn) the percent of DMSO control GFP [4] was 104% (inactive), the percent response of DMSO control [6] was 106% (inactive) and the GFP response vs DMSO [7] was 80.2% (inactive). The double positive events [8] was 60%, the vesicle binding response [8] was 404% (inactive) and the inhibition [9] was 7.85% (inactive). The superoxide response (% of plate) [10] was 97% (inactive), the aptamer binding inhibition [11] was 4% (inactive) and the inhibition [12] was -10.9% (inactive). For the same compound, the response [13] was 2.71% (inactive), the binding (% of control) [14] was 101% (inactive) and the efflux inhibition (fraction of control) [18] was 0.27 (inactive). The inhibition [19] was 12% (inactive) and the differentiation response [20] was 2.2% (inactive).
